The source made the active and inactive calls. Rule for the calls: active = hit-call score of the fitted dose curve at least 0.9, where 1 is the maximum; inactive = score below 0.9.
What was measured:
[1] = APR_HepG2_CellCycleArrest_24hr: Apredica 24-hour HepG2 Assay for Cell Cycle Arrest (AID 2282905); conditions: imaging, actives raise or lower the signal;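 note: cell cycle arrest scored as ratio of 2N to 4N nuclear DNA content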
Outline: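 Readout: Hoechst 33342 nuclear DNA content by high-content fluorescent imaging, six images/well, 20x. Human HepG2 liver cells, 24 hr compound exposure, 0.39–200 uM, final DMSO 0.5% v/v. Gain or loss fitted relative to DMSO baseline.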

[2] = APR_HepG2_NuclearSize_24hr: Apredica 24-hour HepG2 Assay for Nuclear Size (AID 2282907); conditions: high-content imaging, actives raise or lower the signal
Outline: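 Read-out: nuclear diameter from Hoechst 33342 (2 ug/mL) imaging of fixed HepG2 cells, 20x, six fields/well. Compounds ran at 0.39–200 uM for 24 hr, 0.5% DMSO final. Gain or loss was fitted bidirectionally relative to the DMSO baseline.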

[3] = APR_HepG2_CellLoss_24hr: Apredica 24-hour HepG2 Assay for Cell Loss (AID 2282908); conditions: high-content imaging;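 for AC50: fit in both directions so a hit may be cell loss or gain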
Outline: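 Read-out: Hoechst 33342-stained nuclei counted by automated fluorescence imaging after formaldehyde fixation and Triton permeabilization. Ten concentrations, 0.39 to 200 uM, duplicate wells, 0.5% DMSO final. Gain or loss of signal fitted relative to DMSO baseline.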

[4] = APR_HepG2_MicrotubuleCSK_24hr: Apredica 24-hour HepG2 Assay for Microtubule CSK Stabilty (AID 2282909); conditions: HepG2 microtubule cytoskeleton imaging, actives raise or lower the signal
Outline: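 Read-out: alpha-tubulin immunofluorescence intensity by automated high-content imaging of fixed HepG2 cells after 24 h compound treatment. Ten concentrations, 0.39 to 200 uM, in duplicate; DMSO 0.5% v/v. Taxol positive control; DMSO-normalized bidirectional curve fitting.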

[5] = APR_HepG2_MitoticArrest_24hr: Apredica 24-hour HepG2 Assay for Mitotic Arrest (AID 2282910); conditions: high-content imaging, actives raise or lower the signal
Outline: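 High-content imaging of fixed HepG2 cells labeled with Hoechst 33342 and anti-phospho-histone H3, after 24 h treatment. Ten concentrations 0.39 to 200 uM in duplicate, final DMSO 0.5%; changes fitted both directions relative to DMSO.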

[6] = APR_HepG2_MitoMembPot_24hr: Apredica 24-hour HepG2 Assay for Mitochondrial Membrane Potential (AID 2282911); conditions: imaging, actives raise or lower the signal
Outline: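 Mitochondrial dye uptake (MitoTracker Red CMXRos, 250 nM, 30 min pre-fixation) in HepG2 after 24 hr compound exposure, 0.39–200 uM; ArrayScan images at 20x, activity fitted in both directions relative to DMSO.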

[7] = APR_HepG2_MitoMass_24hr: Apredica 24-hour HepG2 Assay for Mitochondrial Mass (AID 2282912); conditions: high-content imaging, actives raise or lower the signal
Outline: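 HepG2, 24 hr dosing, 10 concentrations 0.39–200 uM in duplicate, DMSO 0.5% final. MitoTracker Red CMXRos 250 nM, 30 min pre-fix; 3.7% formaldehyde fix. Imaging-based fluorescence intensity; gain/loss fit vs DMSO baseline.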

[8] = APR_HepG2_p53Act_24hr: Apredica 24-hour HepG2 Assay for p53 Activation (AID 2282913); conditions: high-content imaging, actives raise or lower the signal;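 note: p53 protein immunofluorescence averaged per cell in HepG2 with Hoechst nuclei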
Outline: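 Following 24 hr dosing of HepG2 at 0.39–200 uM, the cells undergo formaldehyde fixation, Triton permeabilization and multiplexed antibody labeling that includes p53 (Cy5). Signal from the imaging is referenced to DMSO solvent controls.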

[9] = APR_HepG2_CellCycleArrest_72hr: Apredica 72-hour HepG2 Assay for Cell Cycle Arrest (AID 2282914); conditions: high-content imaging, actives raise or lower the signal
Outline: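 Using multiplexed high-content imaging, HepG2 nuclei stained with Hoechst 33342 (2 ug/mL) were analysed for DNA content after fixation and permeabilization. Treatment lasted 72 hr across 0.39–200 uM in duplicate with final DMSO 0.5% v/v; DMSO served as negative control.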

[10] = APR_HepG2_CellLoss_72hr: Apredica 72-hour HepG2 Assay for Cell Loss (AID 2282915); conditions: high-content imaging
Outline: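 Cell number comes from Hoechst 33342-labelled nuclei, imaged at 20x after 3.7% formaldehyde fixation. Dosing was 0.39–200 uM, ten concentrations in duplicate, 0.5% DMSO final, for 72 h. Bidirectional fit relative to DMSO baseline.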

[11] = APR_HepG2_P-H2AX_72hr: Apredica 72-hour HepG2 Assay for H2AX Phosphorylation (AID 2282916); conditions: imaging, actives raise or lower the signal;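 note: phospho-histone H2A.x immunostain intensity per cell marking DNA damage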
Outline: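 Readout: phospho-H2A.x immunofluorescence (FITC secondary) plus Hoechst nuclear stain, high-content imaging at 20x, six fields/well. HepG2, 72 hr compound exposure, 0.39–200 uM, final DMSO 0.5% v/v. Gain or loss fitted relative to DMSO baseline.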

[12] = APR_HepG2_MitoMembPot_72hr: Apredica 72-hour HepG2 Assay for Mitochondrial Membrane Potential (AID 2282917); conditions: imaging, actives raise or lower the signal
Outline: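 Membrane potential read by MitoTracker Red CMXRos (250 nM, 30 min, pre-fixation) fluorescence imaging of HepG2 after 72 hr exposure. Ten concentrations, 0.39–200 uM, duplicate wells, 0.5% DMSO; fitted in both directions against DMSO baseline.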

[13] = APR_HepG2_MitoticArrest_72hr: Apredica 72-hour HepG2 Assay for Mitotic Arrest (AID 2282918); conditions: high-content imaging, actives raise or lower the signal
Outline: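 Using high-content imaging of fixed HepG2 cells, phospho-histone H3 signal was measured following a 72 hr incubation with ten-point compound dilutions up to 200 uM. DMSO served as the negative control and baseline for bidirectional curve fitting.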

[14] = APR_HepG2_MicrotubuleCSK_72hr: Apredica 72-hour HepG2 Assay for Microtubule CSK Stabilty (AID 2282919); conditions: HepG2 microtubule cytoskeleton, high-content imaging, actives raise or lower the signal
Outline: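 High-content imaging of alpha-tubulin staining in fixed HepG2 cells after 72 hr treatment with ten concentrations from 0.39 to 200 uM (0.5% DMSO). Fitting was bidirectional against DMSO; taxol served as positive control.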

[15] = APR_HepG2_P-H2AX_24hr: Apredica 24-hour HepG2 Assay for H2AX Phosphorylation (AID 2282920); conditions: high-content imaging, actives raise or lower the signal
Outline: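 Human HepG2 liver cells, treated 24 hr with test chemicals (0.39–200 uM, final DMSO 0.5% v/v), are fixed and co-stained for phospho-H2A.x and c-Jun with Hoechst. Imaged intensity is fitted in both directions against DMSO controls.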

[16] = APR_HepG2_StressKinase_72hr: Apredica 72-hour HepG2 Assay for Stress Kinase (AID 2282921); conditions: HepG2 stress kinase (phospho-c-Jun) imaging, actives raise or lower the signal
Outline: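 Phospho-c-Jun immunofluorescence measured by high-content imaging at 20x, six fields per well; bidirectional curve fitting against DMSO as baseline. Dosing: 0.39–200 uM, 72 h, 0.5% DMSO final.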

[17] = APR_HepG2_p53Act_72hr: Apredica 72-hour HepG2 Assay for p53 Activation (AID 2282923); conditions: high-content imaging, actives raise or lower the signal;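 note: average cellular p53 protein immunofluorescence intensity in HepG2 cells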
Outline: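 Readout: p53 immunofluorescence quantified by automated high-content imaging at 20x, six fields per well, nuclei located via Hoechst. Dosing ran 72 hr over ten concentrations from 0.39 to 200 uM; bidirectional curve fitting against DMSO baseline.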

[18] = APR_HepG2_MitoMass_72hr: Apredica 72-hour HepG2 Assay for Mitochondrial Mass (AID 2282924); conditions: high-content imaging, actives raise or lower the signal;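 note: MitoTracker Red CMXRos stain intensity per cell imaged as mitochondrial mass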
Outline: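 Readout is imaged MitoTracker Red (250 nM, 30 min, pre-fixation) signal, fitted bidirectionally against DMSO baseline. Human HepG2 liver cells received compound 0.39–200 uM in duplicate for 72 hr, final DMSO 0.5%.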

[19] = APR_HepG2_NuclearSize_72hr: Apredica 72-hour HepG2 Assay for Nuclear Size (AID 2282925); conditions: high-content imaging, actives raise or lower the signal
Outline: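 Nuclear size was read by high-content imaging of Hoechst 33342 stain after formaldehyde fixation. Compounds ran 72 h on HepG2 at 0.39 to 200 uM, with final DMSO 0.5% v/v. Curves fitted both directions relative to DMSO control.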

[20] = APR_HepG2_StressKinase_24hr: Apredica 24-hour HepG2 Assay for Stress Kinase (AID 2282922); conditions: HepG2 stress kinase (phospho-c-Jun) imaging, actives raise or lower the signal
Outline: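 High-content imaging of phospho-c-Jun immunofluorescence in fixed, permeabilized HepG2 cells after 24 h dosing. Ten concentrations, 0.39 to 200 uM, run in duplicate at 0.5% v/v DMSO; gain or loss of signal versus DMSO.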

Measured: AC50

O=C(OCCCCCCOC(=O)c1ccccc1)c1ccccc1
inactive: [1] | [2] | [3] | [4] | [5] | [6] | [7] | [8] | [9] | [10] | [11] | [12] | [13] | [14] | [15] | [16] | [17] | [18] | [19]

O=C(Nc1ccc(Cl)cc1)Nc1ccc(Cl)c(Cl)c1
inactive: [2] | [4] | [5] | [7] | [18] | [19]
active: [1] 7.09 µM | [3] 4.01 µM | [6] 13.8 µM | [8] 3.93 µM | [9] 16.6 µM | [10] 5.54 µM | [11] 6.38 µM | [12] 56.3 µM | [13] 5.5 µM | [14] 6.77 µM | [15] 4.63 µM | [16] 7.87 µM

CC(O)CC(C)(C)O (stereo not drawn)
inactive: [1] | [2] | [3] | [4] | [5] | [6] | [7] | [8] | [9] | [11] | [13] | [14] | [15] | [16] | [17] | [18] | [19]
active: [10] 70.6 µM | [12] 1.62 µM

O=C(O)c1ccccc1-n1cc(C(=O)O)c(=O)c2cc(Nc3c(F)cc(F)cc3Cl)c(Cl)cc21
inactive: [1] | [2] | [3] | [4] | [5] | [6] | [7] | [8] | [9] | [10] | [11] | [12] | [13] | [15] | [16] | [20] | [17] | [18] | [19]

COCC(C)OCC(C)OCC(C)O (stereo not drawn)
inactive: [1] | [2] | [3] | [4] | [5] | [6] | [7] | [8] | [9] | [10] | [11] | [12] | [13] | [14] | [16] | [20] | [18] | [19]

NCc1cccc(C2CCN(C(=O)c3ccc(C#Cc4ccccc4F)o3)CC2)c1
inactive: [1] | [2] | [7] | [9] | [14] | [18]
active: [3] 17.7 µM | [4] 61.3 µM | [5] 18.6 µM | [6] 18.4 µM | [8] 16.4 µM | [10] 15.5 µM | [11] 17.7 µM | [12] 98.3 µM | [13] 17.2 µM | [16] 14.3 µM | [19] 107 µM

CCOC(=O)O[C@H](C)OC(=O)c1ccc2c(c1)cc(C(=O)NC1CCN(C(C)C)CC1)n2Cc1cc(-c2ccc(Cl)s2)on1
inactive: [2] | [9] | [11] | [12] | [13] | [16] | [20] | [17] | [18] | [19]
active: [1] 94.5 µM | [3] 9.26 µM | [4] 25 µM | [5] 10.1 µM | [6] 44.4 µM | [7] 167 µM | [8] 94.5 µM | [10] 8.32 µM | [14] 94.5 µM

CCCOC(=O)c1cc(O)c(O)c(O)c1
active: [8] 38.1 µM | [9] 46.2 µM | [10] 8.44 µM | [17] 38.8 µM
inactive: [1] | [2] | [3] | [4] | [5] | [6] | [7] | [11] | [12] | [13] | [14] | [15] | [16] | [18] | [19]

CC/C(=C(/CC)c1ccc(O)cc1)c1ccc(O)cc1
inactive: [2] | [4] | [6] | [14] | [20] | [18] | [19]
active: [1] 20.9 µM | [3] 90.9 µM | [5] 50 µM | [7] 46 µM | [8] 33.8 µM | [9] 31.3 µM | [10] 79.5 µM | [11] 68 µM | [12] 71.6 µM | [13] 91.2 µM | [16] 28.7 µM

CC(C)(c1cc(Br)c(O)c(Br)c1)c1cc(Br)c(O)c(Br)c1
inactive: [2] | [4] | [7] | [8] | [12] | [14] | [16] | [20]
active: [1] 77 µM | [3] 92.1 µM | [5] 96.3 µM | [6] 66.1 µM | [9] 82.9 µM | [10] 56.7 µM | [11] 63.3 µM | [13] 69 µM | [17] 47.8 µM | [18] 51.4 µM | [19] 77.7 µM

Cc1cccc2ccccc12
inactive: [1] | [2] | [3] | [4] | [5] | [6] | [7] | [8] | [9] | [10] | [11] | [12] | [13] | [14] | [15] | [16] | [20] | [18] | [19]

CN(C[C@@H](CC[N+]12CCC(C3CCCCC3)(CC1)CC2)c1ccc(Cl)c(Cl)c1)C(=O)c1cc(C(F)(F)F)cc(C(F)(F)F)c1
active: [3] 13.1 µM | [4] 34.3 µM | [5] 33.4 µM | [6] 1.27 µM | [7] 100 µM | [8] 18.3 µM | [10] 24.9 µM | [11] 31.8 µM | [12] 47.8 µM | [13] 36.3 µM | [14] 28.4 µM | [15] 35.1 µM | [17] 26.7 µM
inactive: [1] | [2] | [9] | [16] | [18] | [19]

From PubChem BioAssay (EPA / NIEHS)
